# Values joined by “and” are separate entries in the source; they are usually repeats but may differ in a detail not shown here. Equal entries are not always repeated. Results filed as inconclusive are left out. Where a call stands in place of a potency, no number is given. More than one record can exist for a structure, and the calls need not agree. Active and inactive are the calls of the source. Unless noted, calls come from the whole dose curve; as a rule, active = well fitted curve in the direction sought with a large enough effect in the repeat runs; inconclusive = weak or mixed curves; inactive = no such curve, though single readings can be large; an effect the other way counts as inactive or inconclusive.
# Key:
# [1] = Caspase-3/7 induction in HepG2 cells by small molecules, qHTS cell viability counter screen (AID 1346981); note: series mostly up to about 92 µM; nearly all actives have a fitted effect of over 30% in size
# In short: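 After a 5-hr attachment period at 37 C and 5% CO2, wild-type HepG2 cells received compounds in DMSO. Sixteen hours later CellTiter-Fluor was dispensed and the fluorescent signal quantified after a further hour.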
# [2] = biological target: Nuclear receptor subfamily 1 group I member 2 (Homo sapiens) (UniProt O75469); assay: Human pregnane X receptor (PXR) small molecule agonists, qHTS assay (AID 1346982); note: nearly all actives have a fitted effect of over 35% in size; note: potency is the fitted concentration of half-maximal effect
# In short: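 Tox21 qHTS; PXR-Luc HepG2; compounds pinned from DMSO; 24 hr, 37 C; ONE-Glo luciferase detection, 30 min room temperature.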
# [3] = biological target: Acetylcholinesterase (Homo sapiens) (UniProt P22303); assay: Acetylcholinesterase (AChE) small molecule antagonists: colormetric cell-based qHTS assay (AID 1347395; calls by dose curve; note: nearly all actives have a fitted effect of over 30% in size; note: potency is the fitted concentration of half-maximal effect)
# In short: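 SH-SY5Y cells attached overnight, exposed to compound 30 min at 37 C, then given DTNB/acetylthiocholine; after 90 min at 37 C, colorimetric thiocholine read gives cellular AChE activity.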
# [4] = biological target: Acetylcholinesterase (Homo sapiens) (UniProt P22303); assay: Acetylcholinesterase (AChE) small molecule antagonists: fluorescence cell-based qHTS assay (AID 1347398; calls by dose curve; note: nearly all actives have a fitted effect of over 50% in size; note: potency is the fitted concentration of half-maximal effect); settings: Potency: AChE activity
# In short: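 SH-SY5Y, 2,000 cells/well, attached overnight; cmpd 30 min 37 C; acetylthiocholine/Thiolite Green cocktail 40 min RT; fluorescence Ex/Em 490/520 nm.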
# [5] = biological target: Acetylcholinesterase (Homo sapiens) (UniProt P22303); assay: Acetylcholinesterase (AChE) small molecule antagonists: enzyme-based qHTS assay with human liver microsomes (AID 1347399; calls by dose curve; note: nearly all actives have a fitted effect of over 60% in size; note: potency is the fitted concentration of half-maximal effect); settings: Potency: qHTS inhibition
# In short: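 Recombinant human AChE (50 mU/mL in the enzyme mix) and human liver microsomes (0.25 mg/mL final) were preincubated with compound and NADPH (0.25 mg/mL final) for 30 min at 37 C. Acetylthiocholine/DTNB was then added; thiocholine was read colorimetrically after 10 min at room temperature.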
# [6] = biological target: Cytochrome P450 2D6 (Homo sapiens) (UniProt P10635); assay: Cytochrome P450 Family 2 Subfamily D Member 6 (CYP2D6) small molecule antagonists: luciferase reporter qHTS assay (AID 1671196); note: series mostly up to about 120 µM; nearly all actives have a fitted effect of over 50% in size
# In short: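 Room-temperature luminescent CYP2D6 activity assay: compound preincubated 10 min with enzyme–substrate mix, NADPH-initiated reaction 1 h, detection reagent 20 min before reading.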
# [7] = biological target: Cytochrome P450 2C19 (Homo sapiens) (UniProt P33261); assay: Cytochrome P450 Family 2 Subfamily C Member 19 (CYP2C19) small molecule antagonists: luciferase reporter qHTS assay (AID 1671197); note: nearly all actives have a fitted effect of over 65% in size; note: potency is the fitted concentration of half-maximal effect
# In short: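 Compounds were tested on CYP2C19 activity via proluciferin conversion to luciferin. The 37C, 1 h reaction followed NADPH addition; detection reagent stopped it.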
# [8] = biological target: Cytochrome P450 2C9 (Homo sapiens) (UniProt P11712); assay: Cytochrome P450 Family 2 Subfamily C Member 9 (CYP2C9) small molecule antagonists: luciferase reporter qHTS assay (AID 1671198); note: nearly all actives have a fitted effect of over 50% in size; note: potency is the fitted concentration of half-maximal effect
# In short: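 P450-Glo proluciferin substrate with CYP2C9 enzyme; 10 min RT preincubation, then NADPH regeneration 1 h at 37C; luciferin detection reagent 20 min RT, luminescence in relative luminescence units.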
# [9] = biological target: Cytochrome P450 1A2 (Homo sapiens) (UniProt P05177); assay: Cytochrome P450 Family 1 Subfamily A Member 2 (CYP1A2) small molecule antagonists: luciferase reporter qHTS assay (AID 1671199); note: nearly all actives have a fitted effect of over 50% in size; note: potency is the fitted concentration of half-maximal effect
# In short: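 Room-temperature CYP1A2 reaction with proluciferin substrate: compounds added from DMSO, 10 min preincubation, NADPH regeneration for 1 h. Luciferin detection reagent then added; luminescence recorded as RLU.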
# [10] = biological target: Voltage-gated inwardly rectifying potassium channel KCNH2 (Homo sapiens) (UniProt Q12809); assay: Human Ether-a-go-go-Related Gene (hERG) channel small molecule antagonists: fluorescence cell-based qHTS assay (AID 1671200)
# In short: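 hERG-U2OS cells plated overnight at 37 C, loaded with FluxOR II dye 1 h at RT in dark; after 10 min, thallium stimulus added. Fluorescence (480/540 nm) read kinetically for 2 min at 1 s intervals.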
# [11] = biological target: Cytochrome P450 3A4 (Homo sapiens) (UniProt P08684); assay: Cytochrome P450 Family 3 Subfamily A Member 4 (CYP3A4) small molecule antagonists: luciferase reporter qHTS assay (AID 1671201); note: nearly all actives have a fitted effect of over 50% in size; note: potency is the fitted concentration of half-maximal effect
# In short: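 P450-Glo CYP3A4 luminescent assay: compounds preincubated 10 min at room temperature with enzyme and proluciferin substrate, NADPH regeneration added, 1 h room-temperature reaction, stopped with luciferin detection reagent; luminescence read after 20 min. Ketoconazole positive control.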
# [12] = biological target: Acetylcholinesterase (Homo sapiens) (UniProt P22303); assay: Acetylcholinesterase (AChE) small molecule antagonists: enzyme-based qHTS assay (AID 1347397; calls by dose curve; note: nearly all actives have a fitted effect of over 55% in size); settings: Potency: AChE enzyme activity inhibition
# In short: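 Colorimetric DTNB read-out of thiocholine released from acetylthiocholine by recombinant human AChE (50 mU/mL as dispensed). Compounds were preincubated 30 min at RT before substrate/DTNB addition, with a 10 min RT reaction.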
# Sequence of Cytochrome P450 2C9 (Homo sapiens) (P11712 whole entry, looked up): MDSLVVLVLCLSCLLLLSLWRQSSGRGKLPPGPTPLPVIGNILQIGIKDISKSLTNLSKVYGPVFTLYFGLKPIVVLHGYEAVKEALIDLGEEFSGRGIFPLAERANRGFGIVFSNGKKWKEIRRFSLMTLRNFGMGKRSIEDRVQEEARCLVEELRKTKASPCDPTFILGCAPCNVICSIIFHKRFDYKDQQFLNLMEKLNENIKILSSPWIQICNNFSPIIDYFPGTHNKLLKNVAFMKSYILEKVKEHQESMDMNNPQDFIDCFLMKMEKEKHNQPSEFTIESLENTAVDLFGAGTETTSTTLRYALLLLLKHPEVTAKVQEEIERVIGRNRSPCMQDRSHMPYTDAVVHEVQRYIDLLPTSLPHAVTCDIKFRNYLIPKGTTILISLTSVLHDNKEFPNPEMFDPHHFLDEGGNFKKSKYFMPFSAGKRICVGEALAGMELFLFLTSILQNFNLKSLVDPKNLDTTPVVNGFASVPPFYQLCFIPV
# Sequence of Cytochrome P450 1A2 (Homo sapiens) (P05177 whole entry, looked up): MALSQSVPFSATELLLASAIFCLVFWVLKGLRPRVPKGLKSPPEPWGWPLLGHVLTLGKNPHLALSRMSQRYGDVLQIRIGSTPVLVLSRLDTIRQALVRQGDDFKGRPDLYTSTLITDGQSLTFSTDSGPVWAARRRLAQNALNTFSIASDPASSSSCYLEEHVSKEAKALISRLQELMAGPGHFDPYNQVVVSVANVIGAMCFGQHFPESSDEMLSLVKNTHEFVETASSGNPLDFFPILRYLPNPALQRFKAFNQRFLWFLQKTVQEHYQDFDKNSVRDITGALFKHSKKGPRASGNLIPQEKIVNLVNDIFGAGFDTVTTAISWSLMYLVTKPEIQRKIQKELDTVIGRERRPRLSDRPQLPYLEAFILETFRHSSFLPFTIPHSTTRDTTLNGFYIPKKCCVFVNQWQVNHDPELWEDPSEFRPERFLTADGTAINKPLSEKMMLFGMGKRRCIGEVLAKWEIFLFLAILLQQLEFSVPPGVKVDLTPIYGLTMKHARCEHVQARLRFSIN
# Sequence of Acetylcholinesterase (Homo sapiens) (P22303 whole entry, looked up): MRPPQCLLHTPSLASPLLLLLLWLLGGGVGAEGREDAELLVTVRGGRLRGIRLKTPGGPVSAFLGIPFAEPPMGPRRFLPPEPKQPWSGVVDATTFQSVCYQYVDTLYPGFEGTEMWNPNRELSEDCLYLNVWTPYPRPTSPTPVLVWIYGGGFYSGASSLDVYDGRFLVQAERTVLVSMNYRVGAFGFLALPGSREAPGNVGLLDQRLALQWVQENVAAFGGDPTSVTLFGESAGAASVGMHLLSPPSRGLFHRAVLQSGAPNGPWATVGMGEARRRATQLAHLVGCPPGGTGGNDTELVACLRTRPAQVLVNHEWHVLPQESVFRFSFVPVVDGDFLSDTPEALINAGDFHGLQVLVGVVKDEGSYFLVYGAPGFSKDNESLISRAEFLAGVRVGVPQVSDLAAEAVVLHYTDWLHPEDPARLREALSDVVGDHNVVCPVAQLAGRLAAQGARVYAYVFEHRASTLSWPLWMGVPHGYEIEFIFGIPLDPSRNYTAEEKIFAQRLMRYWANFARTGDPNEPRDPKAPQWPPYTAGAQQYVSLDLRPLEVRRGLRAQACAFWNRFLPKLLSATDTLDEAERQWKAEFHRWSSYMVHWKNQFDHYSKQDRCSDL
# Sequence of Cytochrome P450 2D6 (Homo sapiens) (P10635 whole entry, looked up): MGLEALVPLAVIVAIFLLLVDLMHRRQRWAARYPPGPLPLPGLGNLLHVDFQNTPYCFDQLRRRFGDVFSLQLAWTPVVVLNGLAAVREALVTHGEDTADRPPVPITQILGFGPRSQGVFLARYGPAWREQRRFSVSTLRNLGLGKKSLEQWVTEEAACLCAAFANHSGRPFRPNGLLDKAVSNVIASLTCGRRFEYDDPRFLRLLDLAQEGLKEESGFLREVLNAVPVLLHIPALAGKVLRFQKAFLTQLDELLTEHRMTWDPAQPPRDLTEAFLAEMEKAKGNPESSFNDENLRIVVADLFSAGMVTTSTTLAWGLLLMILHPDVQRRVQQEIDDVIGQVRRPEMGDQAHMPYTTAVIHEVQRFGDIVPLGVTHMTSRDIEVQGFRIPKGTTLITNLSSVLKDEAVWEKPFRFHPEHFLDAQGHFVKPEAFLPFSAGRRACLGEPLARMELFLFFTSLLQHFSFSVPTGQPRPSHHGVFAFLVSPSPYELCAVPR
# Sequence of Voltage-gated inwardly rectifying potassium channel KCNH2 (Homo sapiens) (Q12809 whole entry, looked up): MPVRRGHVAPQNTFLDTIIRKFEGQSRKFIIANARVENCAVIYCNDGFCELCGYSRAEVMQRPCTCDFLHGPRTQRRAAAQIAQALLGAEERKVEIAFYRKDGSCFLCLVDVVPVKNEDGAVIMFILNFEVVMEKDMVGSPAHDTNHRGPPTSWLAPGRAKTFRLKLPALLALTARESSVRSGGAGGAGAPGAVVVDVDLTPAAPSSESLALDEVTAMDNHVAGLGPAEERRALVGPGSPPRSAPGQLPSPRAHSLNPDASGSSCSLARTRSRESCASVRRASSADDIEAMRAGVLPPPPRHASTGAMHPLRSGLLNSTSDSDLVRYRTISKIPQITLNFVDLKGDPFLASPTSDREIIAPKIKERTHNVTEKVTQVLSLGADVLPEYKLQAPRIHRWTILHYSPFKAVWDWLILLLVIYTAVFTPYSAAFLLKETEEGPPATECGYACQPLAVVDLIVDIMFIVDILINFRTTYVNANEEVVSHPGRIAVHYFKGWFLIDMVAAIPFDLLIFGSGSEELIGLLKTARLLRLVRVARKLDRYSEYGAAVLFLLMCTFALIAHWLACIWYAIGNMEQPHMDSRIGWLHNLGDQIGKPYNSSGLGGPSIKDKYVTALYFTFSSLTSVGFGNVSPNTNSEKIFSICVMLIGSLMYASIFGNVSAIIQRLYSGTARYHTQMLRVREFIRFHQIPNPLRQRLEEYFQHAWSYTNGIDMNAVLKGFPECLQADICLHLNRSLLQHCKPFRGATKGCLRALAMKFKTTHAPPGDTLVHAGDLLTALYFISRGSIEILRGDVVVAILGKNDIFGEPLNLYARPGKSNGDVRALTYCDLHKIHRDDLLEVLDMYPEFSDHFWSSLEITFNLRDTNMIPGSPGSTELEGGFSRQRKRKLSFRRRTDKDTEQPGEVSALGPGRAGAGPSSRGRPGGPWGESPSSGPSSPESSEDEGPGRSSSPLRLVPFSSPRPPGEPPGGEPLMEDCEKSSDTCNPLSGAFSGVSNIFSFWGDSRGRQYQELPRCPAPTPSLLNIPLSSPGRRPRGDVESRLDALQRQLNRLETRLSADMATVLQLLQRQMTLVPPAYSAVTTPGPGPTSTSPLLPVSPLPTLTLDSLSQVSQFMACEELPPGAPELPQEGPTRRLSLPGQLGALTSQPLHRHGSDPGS
# Sequence of Cytochrome P450 2C19 (Homo sapiens) (P33261 whole entry, looked up): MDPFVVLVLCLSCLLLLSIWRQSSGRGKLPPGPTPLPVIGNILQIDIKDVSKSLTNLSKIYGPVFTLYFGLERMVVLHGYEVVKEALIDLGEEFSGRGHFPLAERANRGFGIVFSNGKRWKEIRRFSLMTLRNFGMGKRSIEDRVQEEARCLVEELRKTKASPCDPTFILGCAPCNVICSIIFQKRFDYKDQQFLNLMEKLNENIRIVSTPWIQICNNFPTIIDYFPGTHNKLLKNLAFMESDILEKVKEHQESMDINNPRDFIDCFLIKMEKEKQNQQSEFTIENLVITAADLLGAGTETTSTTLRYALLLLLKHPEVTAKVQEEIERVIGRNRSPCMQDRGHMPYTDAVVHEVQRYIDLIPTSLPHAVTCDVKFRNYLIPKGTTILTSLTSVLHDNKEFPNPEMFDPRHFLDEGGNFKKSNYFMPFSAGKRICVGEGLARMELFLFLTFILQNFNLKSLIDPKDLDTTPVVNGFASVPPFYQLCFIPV
# Sequence of Cytochrome P450 3A4 (Homo sapiens) (P08684 whole entry, looked up): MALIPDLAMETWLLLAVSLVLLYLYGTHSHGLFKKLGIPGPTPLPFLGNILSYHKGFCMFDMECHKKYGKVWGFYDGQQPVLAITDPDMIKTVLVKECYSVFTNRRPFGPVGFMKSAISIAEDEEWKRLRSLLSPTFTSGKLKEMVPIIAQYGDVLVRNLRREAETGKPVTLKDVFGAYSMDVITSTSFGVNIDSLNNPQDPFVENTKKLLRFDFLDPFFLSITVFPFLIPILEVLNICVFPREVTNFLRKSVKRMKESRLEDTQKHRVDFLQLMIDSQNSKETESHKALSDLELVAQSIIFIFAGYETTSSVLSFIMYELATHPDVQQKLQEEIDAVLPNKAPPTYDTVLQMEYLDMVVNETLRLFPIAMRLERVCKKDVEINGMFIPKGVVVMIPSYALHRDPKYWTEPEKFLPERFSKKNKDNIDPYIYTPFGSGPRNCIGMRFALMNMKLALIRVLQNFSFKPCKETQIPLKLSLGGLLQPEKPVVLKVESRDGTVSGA
# Sequence of Nuclear receptor subfamily 1 group I member 2 (Homo sapiens) (O75469 whole entry, looked up): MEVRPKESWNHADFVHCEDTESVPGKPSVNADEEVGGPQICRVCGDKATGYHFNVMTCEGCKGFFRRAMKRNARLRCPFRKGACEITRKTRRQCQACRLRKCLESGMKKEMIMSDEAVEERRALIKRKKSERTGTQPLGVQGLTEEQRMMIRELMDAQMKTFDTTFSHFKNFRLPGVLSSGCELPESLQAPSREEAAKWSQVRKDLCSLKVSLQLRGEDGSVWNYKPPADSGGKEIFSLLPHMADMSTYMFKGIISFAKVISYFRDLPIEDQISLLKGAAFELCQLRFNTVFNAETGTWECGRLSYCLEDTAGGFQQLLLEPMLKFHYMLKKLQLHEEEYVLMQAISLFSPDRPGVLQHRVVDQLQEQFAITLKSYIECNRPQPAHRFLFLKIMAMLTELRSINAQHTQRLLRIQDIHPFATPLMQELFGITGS
SMILES,Potency [1],Potency [2],Potency [3],Potency [4],Potency [5],Potency [6],Potency [7],Potency [8],Potency [9],Potency [10],Potency [11],Potency [12]
C#CC(C)(C)NC(=O)c1cc(Cl)cc(Cl)c1,inactive,49 µM (active) and 30.6 µM (active),inactive,inactive,inactive,inactive,8.04 µM (active) and 39.9 µM (active),71.7 µM (active) and inactive,5.07 µM (active) and 15.9 µM (active),inactive,20.2 µM (active) and 35.6 µM (active),–
CCCCCCCCCl,inactive,63.1 µM (active) and inactive,inactive,–,inactive,inactive,inactive,inactive,inactive,inactive,inactive,inactive
Cc1cccc([N+](=O)[O-])c1,inactive,inactive,inactive,inactive,inactive,inactive,inactive,inactive,inactive,inactive,inactive,–
CNC(=O)Oc1ccccc1OC(C)C,inactive,inactive,2 µM (active) and 2.24 µM (active),798 nM (active) and 1.59 µM (active),22.5 µM (active) and 22.4 µM (active),inactive,inactive,inactive,35.6 µM (active),inactive,inactive,–
CC1C=[C-]C=C1.[C-]#[O+].[C-]#[O+].[C-]#[O+].[Mn],inactive,54.5 µM (active) and 19.2 µM (active),inactive,–,inactive,inactive,inactive,inactive,–,inactive,inactive,–
C=CC(N)=O,inactive,inactive,–,–,–,–,–,inactive,35.7 µM (active) and inactive,–,–,–
Cc1[nH]c(=O)n(C(C)(C)C)c(=O)c1Cl,inactive,inactive,inactive,–,inactive,inactive,71.7 µM (active) and 31.7 µM (active),inactive,–,inactive,inactive,–
[O-][Cl+2]([O-])O,inactive,inactive,inactive,–,inactive,inactive,inactive,inactive,inactive,inactive,inactive,inactive
Cc1ccccc1O,inactive,inactive,inactive,inactive,inactive,inactive,inactive,inactive,39.9 µM (active),inactive,inactive,–
COC(=O)c1ccccc1N,inactive,inactive,inactive,–,inactive,inactive,inactive,–,34.4 µM (active) and 39.9 µM (active),inactive,inactive,inactive

# Source: PubChem BioAssay (Tox21)
